Experimental data: article PMC7862700, “An all-to-all approach to the identification of sequence-specific readers for epigenetic DNA modifications on cytosine”

Experiments:
Test in all cases: DAPPL (digital affinity profiling via proximity ligation, sequencing); 10 mM Tris-HCl pH 7.5, 50 mM NaCl, 1 mM DTT, 4% glycerol, room temperature, 30 min; GST-TFs on glutathione beads, 16-mer random dsDNA library, 0.1% formaldehyde crosslink after washing; high values mean tight binding
FEV = target: T1, FEV (Homo sapiens, UniProt Q99581 1-238); conditions: protein: recombinant; tags: N-terminal GST; dsDNA, one strand shown
T1 sequence: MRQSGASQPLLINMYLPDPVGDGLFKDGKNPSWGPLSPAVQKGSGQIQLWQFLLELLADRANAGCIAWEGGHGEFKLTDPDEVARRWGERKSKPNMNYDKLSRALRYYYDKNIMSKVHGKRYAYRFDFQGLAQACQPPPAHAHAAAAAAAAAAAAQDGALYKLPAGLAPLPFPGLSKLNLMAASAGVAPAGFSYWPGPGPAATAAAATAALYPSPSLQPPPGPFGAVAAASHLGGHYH
In short: (§1)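 After expression in yeast as GST fusions, human transcription factors were bound to glutathione beads, DNA-barcoded and mixed with a tag-only sample. The pools were incubated with 200 nmole of a 16-mer random double-stranded DNA library in Tris/NaCl/DTT/glycerol buffer (30 min, room temperature), washed and crosslinked with 0.1% formaldehyde. Proximity ligation with BsaI/T4 ligase ran for 1 h at 37 °C, before PCR amplification and sequencing on an Illumina NextSeq500. Binding signal is a hexamer's read frequency for a factor divided by its frequency for the tag-only sample.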

ETV5 = ETV5 (Homo sapiens, UniProt P41161 1-510); conditions: protein: recombinant; tags: N-terminal GST; dsDNA, one strand shown
Sequence of ETV5 (P41161 whole entry): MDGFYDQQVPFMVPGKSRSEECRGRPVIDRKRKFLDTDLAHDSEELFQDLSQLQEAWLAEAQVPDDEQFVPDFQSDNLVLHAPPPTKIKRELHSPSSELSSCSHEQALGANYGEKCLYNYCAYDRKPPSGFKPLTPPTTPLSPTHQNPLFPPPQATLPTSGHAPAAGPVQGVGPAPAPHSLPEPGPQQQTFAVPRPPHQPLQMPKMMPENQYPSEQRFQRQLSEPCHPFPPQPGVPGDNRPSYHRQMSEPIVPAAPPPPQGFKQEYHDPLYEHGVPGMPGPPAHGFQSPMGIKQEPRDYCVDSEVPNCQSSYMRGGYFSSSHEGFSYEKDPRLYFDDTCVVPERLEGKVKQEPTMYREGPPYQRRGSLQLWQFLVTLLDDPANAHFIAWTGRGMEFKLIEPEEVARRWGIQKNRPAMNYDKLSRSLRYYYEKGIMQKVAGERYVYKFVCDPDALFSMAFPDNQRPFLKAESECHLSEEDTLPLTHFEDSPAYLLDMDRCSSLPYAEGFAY
In short: as §1

HSF1 = HSF1 (Homo sapiens, UniProt Q00613 1-529); conditions: protein: recombinant; tags: N-terminal GST; chain copies: 3; dsDNA, one strand shown
Sequence of HSF1 (Q00613 whole entry): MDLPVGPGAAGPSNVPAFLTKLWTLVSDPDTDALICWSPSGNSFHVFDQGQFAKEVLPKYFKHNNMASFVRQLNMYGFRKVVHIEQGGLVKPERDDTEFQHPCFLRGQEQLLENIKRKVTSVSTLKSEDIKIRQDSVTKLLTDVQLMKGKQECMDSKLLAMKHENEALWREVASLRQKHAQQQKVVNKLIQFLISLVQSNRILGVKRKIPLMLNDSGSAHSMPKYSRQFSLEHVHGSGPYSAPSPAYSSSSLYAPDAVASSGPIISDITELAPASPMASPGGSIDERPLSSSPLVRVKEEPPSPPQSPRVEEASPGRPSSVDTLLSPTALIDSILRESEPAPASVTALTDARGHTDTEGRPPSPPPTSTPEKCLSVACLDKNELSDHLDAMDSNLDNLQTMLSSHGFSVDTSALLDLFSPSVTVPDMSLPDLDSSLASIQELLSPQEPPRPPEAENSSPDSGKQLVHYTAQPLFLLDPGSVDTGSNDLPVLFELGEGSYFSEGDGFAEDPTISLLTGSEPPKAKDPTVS
In short: as §1

SPIC = target: T2, SPIC (Homo sapiens, UniProt Q8N5J4 1-248); conditions: protein: recombinant; tags: N-terminal GST; dsDNA, one strand shown
T2 sequence: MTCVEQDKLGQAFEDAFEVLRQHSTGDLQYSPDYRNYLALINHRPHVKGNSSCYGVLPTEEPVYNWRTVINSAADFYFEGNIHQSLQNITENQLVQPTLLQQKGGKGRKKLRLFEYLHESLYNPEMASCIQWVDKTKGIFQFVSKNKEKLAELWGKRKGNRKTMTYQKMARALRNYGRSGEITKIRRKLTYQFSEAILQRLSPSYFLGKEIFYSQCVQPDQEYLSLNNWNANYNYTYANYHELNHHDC
In short: as §1

ELF4 = ELF4 (Homo sapiens, UniProt Q99607 1-663); conditions: protein: recombinant; tags: N-terminal GST; dsDNA, one strand shown
Sequence of ELF4 (Q99607 whole entry): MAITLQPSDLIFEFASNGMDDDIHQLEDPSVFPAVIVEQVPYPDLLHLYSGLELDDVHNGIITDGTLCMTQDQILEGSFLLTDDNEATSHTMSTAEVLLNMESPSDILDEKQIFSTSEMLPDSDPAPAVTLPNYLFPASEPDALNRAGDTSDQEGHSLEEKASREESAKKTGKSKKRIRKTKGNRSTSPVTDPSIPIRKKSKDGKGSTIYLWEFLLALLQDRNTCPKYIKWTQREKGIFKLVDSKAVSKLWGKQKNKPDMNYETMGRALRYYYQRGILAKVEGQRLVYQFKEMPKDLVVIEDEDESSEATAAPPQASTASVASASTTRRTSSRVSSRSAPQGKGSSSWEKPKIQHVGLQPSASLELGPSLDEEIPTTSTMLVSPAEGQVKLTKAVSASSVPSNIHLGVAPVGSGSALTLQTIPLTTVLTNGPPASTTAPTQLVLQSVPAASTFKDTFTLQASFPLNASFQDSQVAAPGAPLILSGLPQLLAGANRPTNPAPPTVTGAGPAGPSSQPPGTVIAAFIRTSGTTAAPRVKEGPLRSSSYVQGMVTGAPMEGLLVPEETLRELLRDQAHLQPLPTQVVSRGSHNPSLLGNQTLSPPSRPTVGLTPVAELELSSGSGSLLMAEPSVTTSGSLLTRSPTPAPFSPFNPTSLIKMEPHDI
In short: as §1

ELK4 = target: T3, ELK4 (Homo sapiens, UniProt P28324-2 1-405); conditions: protein: recombinant; tags: N-terminal GST; dsDNA, one strand shown
T3 sequence: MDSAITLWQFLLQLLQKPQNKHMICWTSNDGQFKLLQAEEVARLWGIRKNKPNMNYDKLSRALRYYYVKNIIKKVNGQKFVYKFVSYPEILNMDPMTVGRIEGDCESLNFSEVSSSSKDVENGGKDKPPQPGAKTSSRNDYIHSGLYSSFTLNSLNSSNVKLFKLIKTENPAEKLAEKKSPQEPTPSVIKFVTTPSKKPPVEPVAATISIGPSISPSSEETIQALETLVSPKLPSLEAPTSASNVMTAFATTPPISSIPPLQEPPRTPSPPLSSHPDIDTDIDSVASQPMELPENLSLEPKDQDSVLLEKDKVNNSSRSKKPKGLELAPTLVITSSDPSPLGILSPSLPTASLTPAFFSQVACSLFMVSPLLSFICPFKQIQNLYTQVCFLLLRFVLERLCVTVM
In short: as §1

ETV2 = target: T4, ETV2 (Homo sapiens, UniProt O00321 1-342); conditions: protein: recombinant; tags: N-terminal GST; dsDNA, one strand shown
T4 sequence: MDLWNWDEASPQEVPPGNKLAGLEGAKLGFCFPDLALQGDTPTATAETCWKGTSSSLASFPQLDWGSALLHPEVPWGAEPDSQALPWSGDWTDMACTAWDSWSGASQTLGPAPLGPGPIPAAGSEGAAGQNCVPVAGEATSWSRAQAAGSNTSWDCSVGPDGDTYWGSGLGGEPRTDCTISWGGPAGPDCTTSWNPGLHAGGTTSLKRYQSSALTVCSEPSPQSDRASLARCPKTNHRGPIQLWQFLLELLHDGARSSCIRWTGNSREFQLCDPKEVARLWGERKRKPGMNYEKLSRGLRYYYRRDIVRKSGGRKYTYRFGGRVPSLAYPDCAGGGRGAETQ
In short: as §1

ELF3 = target: T5, ELF3 (Homo sapiens, UniProt P78545 1-371); conditions: protein: recombinant; tags: N-terminal GST; dsDNA, one strand shown
T5 sequence: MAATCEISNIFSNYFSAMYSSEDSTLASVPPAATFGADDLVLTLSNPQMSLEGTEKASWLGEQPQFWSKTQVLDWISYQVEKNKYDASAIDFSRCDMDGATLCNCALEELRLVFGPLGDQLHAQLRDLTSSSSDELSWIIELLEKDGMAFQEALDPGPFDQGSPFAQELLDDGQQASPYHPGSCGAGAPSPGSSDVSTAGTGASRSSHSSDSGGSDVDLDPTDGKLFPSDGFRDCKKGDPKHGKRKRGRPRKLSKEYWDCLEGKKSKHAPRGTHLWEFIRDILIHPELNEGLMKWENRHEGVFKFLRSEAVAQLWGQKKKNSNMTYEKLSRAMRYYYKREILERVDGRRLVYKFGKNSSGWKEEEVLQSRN
In short: as §1

CRX = CRX (Homo sapiens, UniProt O43186 1-299); conditions: protein: recombinant; tags: N-terminal GST; dsDNA, one strand shown
Sequence of CRX (O43186 whole entry): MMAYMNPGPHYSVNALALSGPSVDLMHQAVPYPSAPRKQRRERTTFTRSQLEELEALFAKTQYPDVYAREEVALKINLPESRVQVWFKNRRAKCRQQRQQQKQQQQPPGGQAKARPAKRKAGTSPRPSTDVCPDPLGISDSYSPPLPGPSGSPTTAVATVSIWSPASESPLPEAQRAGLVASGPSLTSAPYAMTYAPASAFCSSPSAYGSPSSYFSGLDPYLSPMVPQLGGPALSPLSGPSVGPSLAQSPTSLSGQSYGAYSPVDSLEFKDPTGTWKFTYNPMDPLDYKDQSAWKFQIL
In short: as §1

ETV1 = ETV1 (Homo sapiens, UniProt P50549 1-477); conditions: protein: recombinant; tags: N-terminal GST; dsDNA, one strand shown
Sequence of ETV1 (P50549 whole entry): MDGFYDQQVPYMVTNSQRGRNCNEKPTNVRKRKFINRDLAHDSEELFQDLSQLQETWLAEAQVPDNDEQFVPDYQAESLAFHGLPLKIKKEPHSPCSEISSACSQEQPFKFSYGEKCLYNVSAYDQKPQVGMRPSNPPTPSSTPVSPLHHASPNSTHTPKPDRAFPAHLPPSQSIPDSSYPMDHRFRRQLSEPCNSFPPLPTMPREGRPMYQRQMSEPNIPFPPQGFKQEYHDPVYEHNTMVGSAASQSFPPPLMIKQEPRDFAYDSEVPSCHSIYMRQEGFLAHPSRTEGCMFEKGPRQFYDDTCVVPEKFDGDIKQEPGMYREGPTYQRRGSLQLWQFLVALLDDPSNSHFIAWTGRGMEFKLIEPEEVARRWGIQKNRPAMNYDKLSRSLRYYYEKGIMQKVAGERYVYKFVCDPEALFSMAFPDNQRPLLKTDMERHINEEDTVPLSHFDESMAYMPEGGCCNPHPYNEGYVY
In short: as §1

ERF = target: T6, ERF (Homo sapiens, UniProt P50548 1-548); conditions: protein: recombinant; tags: N-terminal GST; dsDNA, one strand shown
T6 sequence: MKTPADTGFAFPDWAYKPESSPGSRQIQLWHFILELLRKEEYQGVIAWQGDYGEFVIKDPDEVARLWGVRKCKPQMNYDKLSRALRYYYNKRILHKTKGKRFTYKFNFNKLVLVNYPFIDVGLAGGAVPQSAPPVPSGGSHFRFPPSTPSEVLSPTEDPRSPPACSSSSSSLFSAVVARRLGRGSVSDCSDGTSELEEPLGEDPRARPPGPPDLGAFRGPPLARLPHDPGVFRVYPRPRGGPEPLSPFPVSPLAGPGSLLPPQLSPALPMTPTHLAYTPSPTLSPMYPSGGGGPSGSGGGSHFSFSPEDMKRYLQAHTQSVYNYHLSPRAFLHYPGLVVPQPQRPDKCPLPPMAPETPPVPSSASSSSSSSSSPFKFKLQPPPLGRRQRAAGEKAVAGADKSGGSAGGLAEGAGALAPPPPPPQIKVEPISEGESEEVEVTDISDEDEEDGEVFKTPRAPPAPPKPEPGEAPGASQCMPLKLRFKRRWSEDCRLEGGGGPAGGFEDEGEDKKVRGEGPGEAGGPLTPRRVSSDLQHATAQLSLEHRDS
In short: as §1

ETV3L = target: T7, ETV3L (Homo sapiens, UniProt Q6ZN32 1-361); conditions: protein: recombinant; tags: N-terminal GST; dsDNA, one strand shown
T7 sequence: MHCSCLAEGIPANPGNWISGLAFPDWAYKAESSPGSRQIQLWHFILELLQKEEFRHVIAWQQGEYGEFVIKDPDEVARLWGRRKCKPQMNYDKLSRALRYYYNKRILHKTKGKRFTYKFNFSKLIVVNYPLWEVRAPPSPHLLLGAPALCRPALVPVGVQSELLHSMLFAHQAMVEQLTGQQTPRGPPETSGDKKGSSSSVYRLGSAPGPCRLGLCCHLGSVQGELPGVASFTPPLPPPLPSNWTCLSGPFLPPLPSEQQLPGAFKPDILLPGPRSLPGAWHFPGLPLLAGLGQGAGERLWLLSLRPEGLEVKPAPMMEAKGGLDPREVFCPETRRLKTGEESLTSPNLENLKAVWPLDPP
In short: as §1

ETS2 = target: T8, ETS2 (Homo sapiens, UniProt P15036 1-469); conditions: protein: recombinant; tags: N-terminal GST; dsDNA, one strand shown
T8 sequence: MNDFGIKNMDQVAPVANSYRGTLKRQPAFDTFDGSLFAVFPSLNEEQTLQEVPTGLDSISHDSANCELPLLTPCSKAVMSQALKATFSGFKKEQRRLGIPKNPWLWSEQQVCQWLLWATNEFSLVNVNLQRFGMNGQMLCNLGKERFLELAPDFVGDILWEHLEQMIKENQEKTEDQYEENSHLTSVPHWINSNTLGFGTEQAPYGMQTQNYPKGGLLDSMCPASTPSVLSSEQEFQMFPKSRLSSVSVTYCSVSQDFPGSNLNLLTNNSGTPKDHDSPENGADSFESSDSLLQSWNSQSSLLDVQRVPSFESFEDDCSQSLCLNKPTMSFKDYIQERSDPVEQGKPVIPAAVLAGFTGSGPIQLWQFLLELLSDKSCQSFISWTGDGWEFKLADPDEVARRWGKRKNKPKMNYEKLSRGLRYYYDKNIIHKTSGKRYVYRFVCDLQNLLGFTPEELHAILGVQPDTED
In short: as §1

SPDEF = target: T9, SPDEF (Homo sapiens, UniProt O95238 1-335); conditions: protein: recombinant; tags: N-terminal GST; dsDNA, one strand shown
T9 sequence: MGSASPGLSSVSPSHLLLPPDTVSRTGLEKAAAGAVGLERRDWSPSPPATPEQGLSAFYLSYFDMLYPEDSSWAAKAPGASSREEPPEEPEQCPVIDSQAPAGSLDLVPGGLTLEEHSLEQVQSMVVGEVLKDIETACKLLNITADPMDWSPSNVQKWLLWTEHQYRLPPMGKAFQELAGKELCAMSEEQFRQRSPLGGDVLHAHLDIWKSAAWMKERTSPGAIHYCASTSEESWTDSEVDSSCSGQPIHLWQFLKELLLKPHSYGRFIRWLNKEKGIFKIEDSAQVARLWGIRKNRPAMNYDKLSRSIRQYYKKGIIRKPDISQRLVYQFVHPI
In short: as §1

ETV7 = target: T10, ETV7 (Homo sapiens, UniProt Q9Y603 1-341); conditions: protein: recombinant; tags: N-terminal GST; dsDNA, one strand shown
T10 sequence: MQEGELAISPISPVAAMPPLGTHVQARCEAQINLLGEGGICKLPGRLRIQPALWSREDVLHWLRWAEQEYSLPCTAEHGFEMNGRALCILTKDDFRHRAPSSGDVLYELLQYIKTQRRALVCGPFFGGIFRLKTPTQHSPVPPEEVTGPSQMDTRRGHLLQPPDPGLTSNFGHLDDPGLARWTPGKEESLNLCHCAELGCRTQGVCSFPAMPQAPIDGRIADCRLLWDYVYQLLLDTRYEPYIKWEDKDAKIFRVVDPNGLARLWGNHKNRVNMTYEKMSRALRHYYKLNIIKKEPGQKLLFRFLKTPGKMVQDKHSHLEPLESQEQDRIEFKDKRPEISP
In short: as §1

ELF5 = target: T11, ELF5 (Homo sapiens, UniProt Q9UKW6-2 1-255); conditions: protein: recombinant; tags: N-terminal GST; dsDNA, one strand shown
T11 sequence: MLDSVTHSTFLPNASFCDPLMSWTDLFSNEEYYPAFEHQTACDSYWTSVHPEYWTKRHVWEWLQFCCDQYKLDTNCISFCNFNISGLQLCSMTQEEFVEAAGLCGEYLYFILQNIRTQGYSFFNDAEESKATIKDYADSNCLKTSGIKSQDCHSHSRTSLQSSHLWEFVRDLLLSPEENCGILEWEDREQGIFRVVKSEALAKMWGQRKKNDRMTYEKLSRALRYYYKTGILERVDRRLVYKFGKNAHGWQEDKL
In short: as §1

ETV3 = target: T12, ETV3 (Homo sapiens, UniProt P41162-2 1-143); conditions: protein: recombinant; tags: N-terminal GST; dsDNA, one strand shown
T12 sequence: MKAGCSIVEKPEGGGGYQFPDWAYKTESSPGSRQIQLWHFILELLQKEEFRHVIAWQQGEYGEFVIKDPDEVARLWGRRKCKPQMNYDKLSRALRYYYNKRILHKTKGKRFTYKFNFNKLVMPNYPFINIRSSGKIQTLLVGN
In short: as §1

ETV6 = ETV6 (Homo sapiens, UniProt P41212 1-452); conditions: protein: recombinant; tags: N-terminal GST; dsDNA, one strand shown
Sequence of ETV6 (P41212 whole entry): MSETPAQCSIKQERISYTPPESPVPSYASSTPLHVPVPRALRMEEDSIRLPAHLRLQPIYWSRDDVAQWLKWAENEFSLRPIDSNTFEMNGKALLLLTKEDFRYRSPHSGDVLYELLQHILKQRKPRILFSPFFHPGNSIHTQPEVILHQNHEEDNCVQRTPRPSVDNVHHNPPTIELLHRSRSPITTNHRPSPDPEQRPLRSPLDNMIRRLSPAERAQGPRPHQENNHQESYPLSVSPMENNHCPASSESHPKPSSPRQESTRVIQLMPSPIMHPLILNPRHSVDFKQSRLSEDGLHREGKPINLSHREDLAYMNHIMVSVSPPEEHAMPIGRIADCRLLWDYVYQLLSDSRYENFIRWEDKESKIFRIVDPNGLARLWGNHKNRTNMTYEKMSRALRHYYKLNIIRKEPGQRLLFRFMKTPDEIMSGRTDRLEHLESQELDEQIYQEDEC
In short: as §1

For TTTTTC, the binding signal (FEV) was 1.19 fold enrichment (6-mer frequency, TF over GST control), the binding signal (ETV5) was 1.27 fold enrichment (6-mer frequency, TF over GST control) and the binding signal (HSF1) was 1.44 fold enrichment (6-mer frequency, TF over GST control). For the same sequence, the binding signal (SPIC) was 1.11 fold enrichment (6-mer frequency, TF over GST control), the binding signal (ELF4) was 1.32 fold enrichment (6-mer frequency, TF over GST control) and the binding signal (ELK4) was 1.16 fold enrichment (6-mer frequency, TF over GST control). The binding signal (ETV2) was 1.24 fold enrichment (6-mer frequency, TF over GST control), the binding signal (ELF3) was 1.26 fold enrichment (6-mer frequency, TF over GST control) and the binding signal (CRX) was 1.09 fold enrichment (6-mer frequency, TF over GST control). For the same sequence, the binding signal (ETV1) was 1.21 fold enrichment (6-mer frequency, TF over GST control), the binding signal (ERF) was 1.16 fold enrichment (6-mer frequency, TF over GST control) and the binding signal (ETV3L) was 1.34 fold enrichment (6-mer frequency, TF over GST control). For the same sequence, the binding signal (ETS2) was 1.17 fold enrichment (6-mer frequency, TF over GST control), the binding signal (SPDEF) was 1.21 fold enrichment (6-mer frequency, TF over GST control) and the binding signal (ETV7) was 1.23 fold enrichment (6-mer frequency, TF over GST control). The binding signal (ELF5) was 1.37 fold enrichment (6-mer frequency, TF over GST control), the binding signal (ETV3) was 1.25 fold enrichment (6-mer frequency, TF over GST control) and the binding signal (ETV6) was 1.15 fold enrichment (6-mer frequency, TF over GST control).
